The source of these data is PubChem BioAssay AID488969 (Vanderbilt High Throughput Screening Facility, 2010).

Whole data set: some 110,000 compounds, median “z-score” near -0.1, cut for the highest 2% near 2. Only a selection was taken, and the highest values are over-represented in it overall. Activity calls are given as the source filed them.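 Rule for the calls: active = z-score in the third read window above 3 or below -3; inactive = the rest.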

In this assay the target is Metabotropic glutamate receptor 8 (Rattus norvegicus) (UniProt P70579). The assay can be described thus: mGluR8 Gi/Go-coupled signaling modulation – cell-based, rat, thallium flux, HTS, primary screen (AID 488969). As to conditions: HEK293 rat mGluR8, GIRK (G protein-gated inwardly rectifying potassium channel) thallium flux, FluoZin2; at 10 µM; stronger effect = higher value; submaximal glutamate (EC20) added with thallium.
Sequence of Metabotropic glutamate receptor 8 (Rattus norvegicus) (P70579 whole entry, looked up): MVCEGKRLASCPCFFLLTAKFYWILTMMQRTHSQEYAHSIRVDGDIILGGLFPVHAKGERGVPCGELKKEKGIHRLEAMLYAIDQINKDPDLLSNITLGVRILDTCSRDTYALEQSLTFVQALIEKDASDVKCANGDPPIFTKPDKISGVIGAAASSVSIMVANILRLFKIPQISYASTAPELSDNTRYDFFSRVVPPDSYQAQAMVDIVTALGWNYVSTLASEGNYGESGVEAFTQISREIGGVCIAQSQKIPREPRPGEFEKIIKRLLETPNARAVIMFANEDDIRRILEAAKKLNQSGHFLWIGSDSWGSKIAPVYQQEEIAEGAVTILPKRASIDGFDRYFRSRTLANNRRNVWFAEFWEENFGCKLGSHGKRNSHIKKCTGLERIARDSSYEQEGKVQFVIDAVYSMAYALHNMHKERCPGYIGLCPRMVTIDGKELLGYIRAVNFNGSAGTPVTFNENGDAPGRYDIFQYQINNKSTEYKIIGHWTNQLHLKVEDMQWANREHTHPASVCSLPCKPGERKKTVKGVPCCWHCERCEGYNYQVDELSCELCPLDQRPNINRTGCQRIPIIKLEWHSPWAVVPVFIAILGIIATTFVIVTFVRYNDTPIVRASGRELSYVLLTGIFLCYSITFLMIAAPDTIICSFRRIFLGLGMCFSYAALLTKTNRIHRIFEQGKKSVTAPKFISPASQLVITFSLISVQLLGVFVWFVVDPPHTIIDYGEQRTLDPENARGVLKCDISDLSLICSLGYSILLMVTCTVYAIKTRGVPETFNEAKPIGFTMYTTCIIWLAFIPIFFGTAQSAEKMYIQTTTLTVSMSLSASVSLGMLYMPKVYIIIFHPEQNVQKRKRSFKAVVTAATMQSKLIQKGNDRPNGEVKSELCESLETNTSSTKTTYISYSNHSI
Compound `COc1ccc(NC(=O)CSc2nnc(Cc3cccn3C)n2-c2ccc(F)cc2)cc1OC` came in with a z-score of -0.626.
The value for `Cc1noc(C)c1CSc1ccccc1C(=O)Nc1nccs1` was 0.618; that for `Cc1ccc(-c2cn(-c3ccccc3)c(SCC(N)=O)n2)cc1C` was -1.06; that for `CC(C)(C)N1CC2(c3ccccc3)CN(C(C)(C)C)CC(c3ccccc3)(C1)C2=O` was 1.19.
The value for `Cc1ncsc1CCOC(=O)C1C2CC3CC(C2)CC1C3` (configuration not stated) was 0.00939.
The value for `CCCn1c(-c2ccc(F)cc2)cnc1SCC(=O)O` was -0.678.
`CCOC(=O)C(CC)n1cnc2c(nnn2-c2ccc(OC)cc2)c1=O` (configuration not stated): the z-score is 4.43 (active).
The value for `CCOc1ccc2nc(NC(=O)CN3CCN(C)CC3)sc2c1` was 0.433; that for `O=C(CCn1c(=S)[nH]c2ccccc2c1=O)NCC1CCCO1` (configuration not stated) was -0.275.
The value for `CC(C)CC(=O)CN1C(=O)C2(OCCO2)c2ccccc21` was 6.5 (active); that for `Cc1ccc(S(=O)(=O)c2c(C)cc(C)nc2Cl)cc1` was -0.0793; that for `CS(=O)(=O)N(CCc1ccccc1)CC(=O)NCc1cccnc1` was 0.68.
`CC1(C)CC(=O)N(CC(=O)NC2CCCC2)c2ccccc2S1(=O)=O` registered a z-score of -0.29.
In the case of `COC(=O)c1ccc(C(=O)OC)c(NC(=O)CCc2ccc(C)o2)c1` it was -0.67; in that of `CC(C/C=N/NC(=O)COc1cc(Cl)ccc1Cl)c1ccccc1` (configuration not stated), -0.0205.
Turning to `O=C(COC(=O)CN1C(=O)c2ccccc2C1=O)Nc1ncc(Cl)cc1Cl`, the z-score is 0.719.
As for `CC1(C)NC(=O)N(CCSc2ccc(Cl)cc2)C1=O`, the z-score was -0.257.
With `CCOc1cc(C(=O)OCC(=O)c2c(N)n(C)c(=O)n(C)c2=O)cc(OCC)c1OCC`, the z-score was -0.112.
The value for `COC(=O)CSc1n[nH]c(-c2cccnc2)n1` was 2.21.
In the case of `C/C(=N\Nc1nc2ccccc2[nH]1)c1ccc(Cl)s1` it was -1.3; in that of `Cc1cc(NS(=O)(=O)c2ccc(NC(=O)c3cc(-c4ccccc4Cl)nc4ccccc34)cc2)no1`, -1.51.
As to `CC(C)c1nc(N2CCOCC2)c(C#N)c2c1CCC2`, the z-score was 0.532.
On to `O=C(NC(=S)Nc1ccccc1N1CCCC1)c1ccc(-c2cccc([N+](=O)[O-])c2)o1`, for which the z-score is 5.71 (active).
The value for `COc1ccc(CNC(=O)CSc2ccc(Br)cc2)cc1OC` was 0.192; that for `O=C(NCc1ccco1)C(c1ccc(F)cc1)N(CC1CCCO1)C(=O)Cn1nnc2ccccc21` (configuration not stated) was -0.299.
`Cc1cccc(CSc2ncnc3c2cnn3Cc2ccccc2)c1` came in with a z-score of -0.46.
The value for `Cc1c(NC(=O)C(C)OC(=O)c2cccs2)c(=O)n(-c2ccccc2)n1C` (configuration not stated) was 0.0558.
The value for `OCCCc1nc2n(n1)C(c1cccs1)C=C(c1ccc(Br)cc1)N2` (configuration not stated) was 5.08 (active); that for `Nc1nc2n(n1)C(c1ccco1)CC(c1ccccc1)N2` (configuration not stated) was -0.0773; that for `Cc1ccccc1CN1CCN(CC(=O)NCc2ccccc2)C1=O` was 0.0216.
The value for `CCC1(C)C(Nc2c(C)cccc2C)=NC(=S)N1c1ccc(NC(C)=O)cc1` (configuration not stated) was -0.38.
The compound `Cc1ccsc1/C=C(\C#N)C(=O)NCc1ccco1` returned a z-score of -0.0871.
The value for `CCOc1ccc(N/C(=C(/C(Cl)=C(Cl)Cl)[N+](=O)[O-])n2cncn2)cc1` was -0.895; that for `C=CCN1C(=O)/C(=C2/Sc3ccccc3N2C)SC1=Nc1c(C)n[nH]c1C` was 3.97 (active).
The value for `Cc1cc(C)nc(SCc2nnc(SCC(=O)NCc3ccco3)n2-c2ccccc2)n1` was -0.73; that for `CCOc1ccc(S(=O)(=O)N2CCN(Cc3ccccc3)CC2)c2cccnc12` was 0.939.
For the compound `CCCOC(=S)NC(=O)c1sc2ccccc2c1Cl`, the z-score was 12 (active).
In the case of `CCN1C(=O)C2C(C1=O)N1C(c3ccccc3)C3C(=O)N(CC)C(=O)C3N1C2c1ccccc1` (configuration not stated) it was 0.0538; in that of `COc1ccc(C(=O)N(Cc2ccccc2)Cc2cc3cc4c(cc3[nH]c2=O)OCCO4)cc1`, 0.201.
In the case of `O=C1/C(=C\c2ccc(-c3ccccc3Cl)o2)SC(=S)N1CC1CCCO1` (configuration not stated) it was 0.755; in that of `Cc1ccc(NC2=NC(=S)N(CC#N)C23CCCCC3)cc1`, 3.98 (active); in that of `CCC(=O)Nc1nnc(CSCc2ccc(F)cc2)s1`, 0.0266.
The value for `COCCCn1ccc(O)c(Cc2ccc(F)cc2)c1=O` was -0.0433.
The compound `COC(=O)C1=C(C)NC(C)=C(C(=O)OC)C1c1ccc(OC(=O)c2ccco2)cc1` gave a z-score of -0.519.
The value for `CN(C)Cc1nc2c(c(=O)[nH]1)C(C)(C)Cc1ccccc1-2` was 0.00689; that for `CC1(C)Cc2nc3sc4c(SCC(=O)NCc5ccco5)ncnc4c3cc2CO1` was -0.999.
For the compound `CC(C)(C)NS(=O)(=O)c1ccc(CCC(=O)Nc2cc(Cl)ccc2Oc2ccccc2)cc1`, the z-score was 0.0264.
On to `Cc1ccccc1C(=O)N1CCN(c2ccc([N+](=O)[O-])c(NCc3cccnc3)c2)CC1`, for which the z-score is -0.418.
In the case of `O=C(CSc1nc2c(cnn2-c2ccc(F)cc2)c(=O)[nH]1)N1CCOCC1` it was 0.476; in that of `O=C(CCn1cccc1)Nc1cc(F)ccc1F`, -0.224.
Consider `CCOC(=O)c1cnc2cc3c(cn2c1=O)CCCC3`, for which the z-score worked out at 0.699.
The value for `COc1ccc(CN(Cc2nc3ccccc3c(=O)[nH]2)C(=O)NC2CCCCC2)cc1` was -0.301; that for `C=CCN1CCN(C(c2ccc(Cl)cc2)c2nnnn2CCc2ccc(OC)c(OC)c2)CC1` (configuration not stated) was 2.29; that for `COc1cc2cc(C#N)c(SCC(=O)N3CCOCC3)nc2cc1OC` was 0.593.
`O=C(Nc1cc(Cl)cc(Cl)c1)C1CCC(=O)N1Cc1ccccc1Cl` (configuration not stated) registered a z-score of -0.359.
In the case of `O=c1c2ccccc2[nH]c(=S)n1CCCN1CCOCC1` it was 0.0674.
The value for `Cc1ccc(CNC(=O)Cc2csc(Nc3nc(=S)[nH]c4ccccc34)n2)cc1` was 10.7 (active); that for `CCN=C1SCC(=O)N1c1ccc(OC)cc1` was -0.307; that for `CCCc1cc(-c2n[nH]c(=S)n2Cc2ccccc2)cs1` was 4.6 (active).
The value for `O=C(CSc1nc2cc(Cl)ccc2s1)NCc1ccc2c(c1)OCO2` was -0.0385.
On to `CN=c1scc(-c2cccs2)n1/N=C/c1ccccc1O`, for which the z-score was 0.0374.
The value for `CC1CCCC(NC(=S)NC(=O)c2ccccc2Br)C1C` (configuration not stated) was 2.91.
The value for `O=C(NCCc1ccccc1)c1cccnc1` was -0.0437.
On to `Cn1c(C(=O)NCCN2CCOCC2)cc2c(=O)n(C)c3ccccc3c21`, for which the z-score worked out at -2.82.
`CCOC(=O)c1ccccc1N1C(=O)CSC1=S`: the z-score is -0.0781.
The value for `Cc1cc2ccccc2n2c(SCC(=O)N3CCc4ccccc4C3)nnc12` was 0.115; that for `COc1ccc(CN2C(=O)c3ccccc3C(/C=N\OCc3ccc(F)cc3)C2=O)cc1` (configuration not stated) was 0.722; that for `c1ccc(-c2c(-c3ccccc3)n(Cc3ccco3)c3ncnc(NCCCn4ccnc4)c23)cc1` was 2.78.
The compound `COc1ccc(S(=O)(=O)N2CCC(CN3C(=O)c4cccc5cccc(c45)C3=O)CC2)cc1` returned a z-score of -0.138.
As to `O=S(=O)(Nc1ccc2nc(C(F)(F)F)[nH]c2c1)c1ccccc1`, the z-score is 4.74 (active).
The value for `CCOC(=O)c1c(C)n(C)c2ccc(O)c(CN(C)C)c12` was 2; that for `COc1ccc(N(CC(=O)NCc2ccc3c(c2)OCO3)S(=O)(=O)c2c(C)nn(C)c2C)cc1` was -0.575.
